“And” between values parts separate entries of the source, which are not always exact repeats. Equal entries are not always repeated. Records with an inconclusive call do not appear. The source made the active and inactive calls. How the source made its calls, unless noted: active means hit-call score of the fitted dose curve at least 0.9, where 1 is the maximum; inconclusive means response in the unintended direction; inactive means score below 0.9.
Key:
[1] = system: NCBI gene 24521; assay: NVS_IC_rKATPCh: NovaScreen (NVS) Ion Channel Assay for rat Potassium Channel, ATP-Sensitive (KATPCh) (AID 2283319)
Outline: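 Rat cortical membranes; radioligand binding at ATP-sensitive K channel site, filter-based scintillation counting 2 h after dosing. Single-point duplicate screen at 25 uM, hits rerun in concentration-response up to 50 uM; loss of signal versus DMSO.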

[2] = molecular target: rat Opioid Receptor, Non-selective Binding, Oprm1 (gene 25601) (UniProt P33535); assay: NVS_GPCR_rOpiate_NonSelective: NovaScreen (NVS) G Protein-Coupled Receptor Assay for rat Opioid Receptor, Non-selective Binding (AID 2283318)
Sequence of rat Opioid Receptor, Non-selective Binding, Oprm1 (gene 25601) (P33535 whole entry, looked up): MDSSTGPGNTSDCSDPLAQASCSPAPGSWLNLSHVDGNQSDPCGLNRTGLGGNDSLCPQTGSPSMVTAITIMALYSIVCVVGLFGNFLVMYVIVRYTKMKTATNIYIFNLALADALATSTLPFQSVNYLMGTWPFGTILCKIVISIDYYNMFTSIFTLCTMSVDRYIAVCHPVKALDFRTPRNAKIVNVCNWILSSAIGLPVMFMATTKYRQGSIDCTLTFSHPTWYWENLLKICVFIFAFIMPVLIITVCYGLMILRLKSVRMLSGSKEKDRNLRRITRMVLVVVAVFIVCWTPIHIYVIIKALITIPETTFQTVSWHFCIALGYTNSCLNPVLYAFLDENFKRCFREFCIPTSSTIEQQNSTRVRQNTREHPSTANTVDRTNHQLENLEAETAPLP
Outline: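 Rat forebrain membranes, cell-free radioligand binding with filter-based scintillation counting, read 1.5 h after dosing. Primary screen in duplicate at 25 uM; actives retested in concentration series. Loss of signal versus DMSO baseline scored.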

[3] = molecular target: rat Neonicotinoid receptor (NNR), Chrna7 (gene 25302) (UniProt Q05941); assay: NVS_LGIC_rNNR_BungSens: NovaScreen (NVS) Ligand-Gated Ion Channel Assay for rat Neonicotinoid receptor (NNR) (AID 2283315)
Outline: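 Radioligand displacement binding on rat cortical membranes, 2.5 h incubation, filtration and scintillation counting. Loss of specific binding fitted relative to DMSO.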

[4] = NVS_IC_rCaDHPRCh_L: NovaScreen (NVS) Ion Channel Assay for rat Calcium Channel, Type L, Dihydropyridine Site (CaDHPRCh_L) (AID 2283320)
Outline: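 Radioligand binding to dihydropyridine site on rat cortical membranes, filter-based scintillation counting, 1 h after dosing. Screened in duplicate at 25 uM; actives rerun in concentration-response up to 50 uM. Loss of signal versus DMSO baseline.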

[5] = molecular target: Sodium channel protein type 1 subunit alpha (Rattus norvegicus) (UniProt P04774); assay: NVS_IC_rNaCh_site2: NovaScreen (NVS) Ion Channel Assay for rat Sodium Channel, Site 2 (NaCh) (AID 2283322);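 further: hit means loss of radioligand binding signal relative to DMSO so AC50 marks displacement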
Outline: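 Membranes: rat forebrain. Format: competitive radioligand displacement, filter separation, scintillation readout, 1 h exposure. Primary screen in duplicate at 25 uM; actives retested in concentration series.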

[6] = molecular target: rat Gamma-Aminobutyric Acid Type A Receptor, Non-Selective (GABAR-NonSelective), Gabra1 (gene 29705) (UniProt P62813); assay: NVS_LGIC_rGABAR_NonSelective: NovaScreen (NVS) Ligand-Gated Ion Channel Assay for rat Gamma-Aminobutyric Acid Type A Receptor, Non-Selective (GABAR-NonSelective) (AID 2283326)
Sequence of rat Gamma-Aminobutyric Acid Type A Receptor, Non-Selective (GABAR-NonSelective), Gabra1 (gene 29705) (P62813 whole entry, looked up): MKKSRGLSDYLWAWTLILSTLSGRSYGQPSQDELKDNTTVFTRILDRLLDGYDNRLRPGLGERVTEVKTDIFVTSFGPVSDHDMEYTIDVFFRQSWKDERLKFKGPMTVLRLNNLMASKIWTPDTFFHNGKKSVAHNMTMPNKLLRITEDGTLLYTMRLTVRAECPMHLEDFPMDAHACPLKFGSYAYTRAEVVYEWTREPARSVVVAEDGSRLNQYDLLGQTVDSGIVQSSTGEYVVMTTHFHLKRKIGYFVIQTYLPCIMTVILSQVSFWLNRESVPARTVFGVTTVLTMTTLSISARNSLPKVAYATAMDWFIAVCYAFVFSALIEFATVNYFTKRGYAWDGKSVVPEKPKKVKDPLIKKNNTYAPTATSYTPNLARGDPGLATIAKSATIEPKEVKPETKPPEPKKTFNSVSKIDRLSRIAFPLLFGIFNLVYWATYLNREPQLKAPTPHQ
Outline: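 Radioligand displacement on rat whole-brain extract, 1 h, filter scintillation readout; signal loss fitted versus DMSO. Primary screen in duplicate at 25 uM; hits (e.g. ≥30% inhibition) retested in concentration-response up to 50 uM.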

[7] = molecular target: Voltage-gated inwardly rectifying potassium channel KCNH2 (Homo sapiens) (UniProt Q12809); assay: NVS_IC_hKhERGCh: NovaScreen (NVS) Ion Channel Assay for human Potassium Channel ERG (KhERGCh) (AID 2283333)
Sequence of Voltage-gated inwardly rectifying potassium channel KCNH2 (Homo sapiens) (Q12809 whole entry, looked up): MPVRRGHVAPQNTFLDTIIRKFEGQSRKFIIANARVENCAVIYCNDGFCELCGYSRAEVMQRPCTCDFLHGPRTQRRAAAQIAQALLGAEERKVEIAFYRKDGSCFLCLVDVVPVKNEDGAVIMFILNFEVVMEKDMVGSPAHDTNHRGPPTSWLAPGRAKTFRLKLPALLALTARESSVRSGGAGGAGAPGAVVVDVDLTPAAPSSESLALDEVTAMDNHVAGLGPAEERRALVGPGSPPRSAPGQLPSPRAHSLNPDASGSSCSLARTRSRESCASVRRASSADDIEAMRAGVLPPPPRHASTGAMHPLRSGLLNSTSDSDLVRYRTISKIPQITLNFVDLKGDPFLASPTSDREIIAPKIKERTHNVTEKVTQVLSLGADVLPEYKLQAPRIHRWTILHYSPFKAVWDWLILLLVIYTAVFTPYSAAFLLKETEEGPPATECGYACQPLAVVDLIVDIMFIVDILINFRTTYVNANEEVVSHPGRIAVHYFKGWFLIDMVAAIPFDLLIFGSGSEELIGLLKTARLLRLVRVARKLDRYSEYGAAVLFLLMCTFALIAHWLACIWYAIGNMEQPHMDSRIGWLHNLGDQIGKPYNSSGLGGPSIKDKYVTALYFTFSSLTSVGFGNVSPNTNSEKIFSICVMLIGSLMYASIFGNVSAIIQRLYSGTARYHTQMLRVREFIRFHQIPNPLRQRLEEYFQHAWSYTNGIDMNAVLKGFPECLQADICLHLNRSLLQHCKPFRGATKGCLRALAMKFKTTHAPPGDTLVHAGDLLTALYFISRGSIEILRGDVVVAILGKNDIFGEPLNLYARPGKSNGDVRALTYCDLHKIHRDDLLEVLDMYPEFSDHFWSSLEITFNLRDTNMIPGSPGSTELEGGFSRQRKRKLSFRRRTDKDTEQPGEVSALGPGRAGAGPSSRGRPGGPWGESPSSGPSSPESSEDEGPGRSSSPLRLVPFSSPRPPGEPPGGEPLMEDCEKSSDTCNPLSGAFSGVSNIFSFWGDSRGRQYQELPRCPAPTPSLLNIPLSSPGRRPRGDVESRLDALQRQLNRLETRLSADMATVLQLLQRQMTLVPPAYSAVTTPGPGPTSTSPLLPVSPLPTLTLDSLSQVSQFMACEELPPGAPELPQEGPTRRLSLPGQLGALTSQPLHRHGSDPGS
Outline: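 Cell-free radioligand competition binding on hERG protein extracted from CHO cells, read by filter-based scintillation counting 0.75 h after dosing. Primary screen at 25 uM in duplicate, actives followed in concentration series. Signal loss fitted versus DMSO.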

[8] = molecular target: bovine Gamma-Aminobutyric Acid Type A Receptor BDZ, alpha 1 site (GABARa1), GABRA1 (gene 780973) (UniProt P08219); assay: NVS_LGIC_bGABARa1: NovaScreen (NVS) Ligand-Gated Ion Channel Assay for bovine Gamma-Aminobutyric Acid Type A Receptor BDZ, alpha 1 site (GABARa1) (AID 2283321)
Sequence of bovine Gamma-Aminobutyric Acid Type A Receptor BDZ, alpha 1 site (GABARa1), GABRA1 (gene 780973) (P08219 whole entry, looked up): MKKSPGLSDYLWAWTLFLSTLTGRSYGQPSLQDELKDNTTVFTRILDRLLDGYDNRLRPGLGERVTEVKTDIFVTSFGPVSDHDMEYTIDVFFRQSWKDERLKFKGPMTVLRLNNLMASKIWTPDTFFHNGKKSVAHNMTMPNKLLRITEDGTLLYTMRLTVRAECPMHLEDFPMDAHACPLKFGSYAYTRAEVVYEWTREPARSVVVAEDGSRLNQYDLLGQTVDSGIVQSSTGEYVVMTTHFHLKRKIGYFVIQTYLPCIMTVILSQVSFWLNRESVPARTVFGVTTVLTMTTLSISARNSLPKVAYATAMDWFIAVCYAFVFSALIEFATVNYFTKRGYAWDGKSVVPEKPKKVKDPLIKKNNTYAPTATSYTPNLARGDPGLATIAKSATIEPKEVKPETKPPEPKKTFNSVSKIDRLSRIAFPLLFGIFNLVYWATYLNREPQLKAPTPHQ
Outline: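 Radioligand competition binding on bovine cortical membranes, 0.75 h, filter-based scintillation counting. Primary single concentration 25 uM in duplicate; actives rerun in concentration-response to 50 uM max. Loss of signal fitted versus DMSO.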

[9] = molecular target: bovine Gamma-Aminobutyric Acid Type A Receptor BDZ, alpha 5 site (GABARa5), GABRA5 (gene 523515) (UniProt Q08E50); assay: NVS_LGIC_bGABARa5: NovaScreen (NVS) Ligand-Gated Ion Channel Assay for bovine Gamma-Aminobutyric Acid Type A Receptor BDZ, alpha 5 site (GABARa5) (AID 2283323)
Outline: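 Radioligand competitive displacement binding on bovine hippocampal membranes, read 1 hr after dosing by filter-based scintillation counting. Primary screen at 25 uM in duplicate; actives (e.g. ≥30% inhibition) then run in concentration-response up to 50 uM.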

[10] = molecular target: rat Thyrotropin Releasing Hormone Receptor (TRH), Trhr (gene 25570) (UniProt Q01717); assay: NVS_GPCR_rTRH: NovaScreen (NVS) G Protein-Coupled Receptor Assay for rat Thyrotropin Releasing Hormone Receptor (TRH) (AID 2283329);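 further: hit means lower bound tracer signal versus DMSO baseline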
Outline: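 Competitive radioligand binding on rat forebrain membrane preparations, with filtration and scintillation readout after 4 h. Primary testing in duplicate at 25 uM; actives confirmed in concentration-response. DMSO defined baseline.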

[11] = molecular target: human Androgen Receptor (AR), AR (gene 367) (UniProt P10275); assay: NVS_NR_hAR: NovaScreen (NVS) Nuclear Receptor Binding Assay for human Androgen Receptor (AR) (AID 2283332)
Sequence of human Androgen Receptor (AR), AR (gene 367) (P10275 whole entry, looked up): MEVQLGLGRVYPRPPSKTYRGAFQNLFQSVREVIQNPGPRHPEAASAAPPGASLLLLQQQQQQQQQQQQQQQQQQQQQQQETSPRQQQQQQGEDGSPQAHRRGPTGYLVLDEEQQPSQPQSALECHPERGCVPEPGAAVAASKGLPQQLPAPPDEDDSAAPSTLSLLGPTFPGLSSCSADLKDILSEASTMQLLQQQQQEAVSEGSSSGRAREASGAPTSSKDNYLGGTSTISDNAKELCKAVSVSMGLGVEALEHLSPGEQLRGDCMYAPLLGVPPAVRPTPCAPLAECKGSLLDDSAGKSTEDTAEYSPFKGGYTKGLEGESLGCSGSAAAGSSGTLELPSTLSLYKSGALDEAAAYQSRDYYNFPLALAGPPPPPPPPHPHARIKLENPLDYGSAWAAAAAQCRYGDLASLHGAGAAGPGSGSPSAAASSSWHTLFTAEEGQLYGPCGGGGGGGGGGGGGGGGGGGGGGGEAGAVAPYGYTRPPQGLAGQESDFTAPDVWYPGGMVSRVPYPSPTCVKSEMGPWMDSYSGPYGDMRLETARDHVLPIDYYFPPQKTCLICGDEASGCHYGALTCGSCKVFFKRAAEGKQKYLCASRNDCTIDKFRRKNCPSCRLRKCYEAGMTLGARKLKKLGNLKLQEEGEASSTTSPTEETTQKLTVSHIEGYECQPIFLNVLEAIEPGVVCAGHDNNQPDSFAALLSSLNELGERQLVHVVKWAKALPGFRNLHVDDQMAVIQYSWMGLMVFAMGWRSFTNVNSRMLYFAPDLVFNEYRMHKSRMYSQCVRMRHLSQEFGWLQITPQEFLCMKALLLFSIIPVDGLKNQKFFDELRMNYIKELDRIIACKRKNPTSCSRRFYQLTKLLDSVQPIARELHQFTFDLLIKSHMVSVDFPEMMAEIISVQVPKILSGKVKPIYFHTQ
Outline: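 LnCAP cell-free extract; radioligand displacement read by scintillation counting after 20 h. Primary screen single concentration 25 uM in duplicate, actives then run as concentration series; loss-of-signal fitted relative to DMSO baseline.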

[12] = molecular target: rat Vasopressin 1 Receptor (V1), Avpr1a (gene 25107) (UniProt P30560); assay: NVS_GPCR_rV1: NovaScreen (NVS) G Protein-Coupled Receptor Assay for rat Vasopressin 1 Receptor (V1) (AID 2283316)
Outline: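 Radioligand binding on rat liver membranes, 1.5 h incubation, filter-based scintillation counting. Single 25 uM screen in duplicate; chemicals meeting threshold (e.g. 30% inhibition) run in concentration-response up to 50 uM.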

[13] = molecular target: Glutamate receptor ionotropic, kainate 1 (Rattus norvegicus) (UniProt P22756); assay: NVS_IC_rKAR: NovaScreen (NVS) Ion Channel Assay for rat Kainic Acid Receptors (KAR) (AID 2283334; active means hit-call score of the fitted dose curve at least 0.9, where 1 is the maximum; inactive means score below 0.9)
Outline: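 Radioligand displacement binding using rat forebrain membranes, 1 h incubation, filter-based scintillation counting. Screened in duplicate at 25 uM, with actives retested in concentration-response up to 50 uM; fitted against DMSO.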

[14] = molecular target: rat Oxytocin Receptor (OXT), Oxtr (gene 25342) (UniProt P70536); assay: NVS_GPCR_rOXT: NovaScreen (NVS) G Protein-Coupled Receptor Assay for rat Oxytocin Receptor (OXT) (AID 2283330)
Outline: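 Radioligand displacement on rat uterine membranes, 1 h incubation, filter-based scintillation counting. Chemicals were screened in duplicate at 25 uM, and those passing threshold were retested in concentration-response up to 50 uM. Loss of binding was fitted versus DMSO.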

[15] = molecular target: human Peripheral-type Benzodiazepine Receptor (PBR), TSPO (gene 706) (UniProt P30536); assay: NVS_MP_hPBR: NovaScreen (NVS) Membrane Protein Assay for human Peripheral-type Benzodiazepine Receptor (PBR) (AID 2283331);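 further: hits reduce radioligand binding relative to DMSO baseline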
Sequence of human Peripheral-type Benzodiazepine Receptor (PBR), TSPO (gene 706) (P30536 whole entry, looked up): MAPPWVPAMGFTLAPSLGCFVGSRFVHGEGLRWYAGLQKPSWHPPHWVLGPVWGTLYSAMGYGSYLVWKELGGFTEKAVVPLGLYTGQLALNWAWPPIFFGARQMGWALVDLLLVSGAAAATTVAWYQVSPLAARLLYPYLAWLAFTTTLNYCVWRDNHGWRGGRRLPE
Outline: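 Radioligand displacement on human colonic cell membranes, 1 h incubation; bound radioactivity by filtration and scintillation counting. Primary screen in duplicate at 25 uM single concentration, actives followed up in concentration series; loss of binding versus DMSO.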

[16] = molecular target: rat Somatostatin Receptor (SST), Sstr1 (gene 25033) (UniProt P28646); assay: NVS_GPCR_rSST: NovaScreen (NVS) G Protein-Coupled Receptor Assay for rat Somatostatin Receptor (SST) (AID 2283314)
Sequence of rat Somatostatin Receptor (SST), Sstr1 (gene 25033) (P28646 whole entry, looked up): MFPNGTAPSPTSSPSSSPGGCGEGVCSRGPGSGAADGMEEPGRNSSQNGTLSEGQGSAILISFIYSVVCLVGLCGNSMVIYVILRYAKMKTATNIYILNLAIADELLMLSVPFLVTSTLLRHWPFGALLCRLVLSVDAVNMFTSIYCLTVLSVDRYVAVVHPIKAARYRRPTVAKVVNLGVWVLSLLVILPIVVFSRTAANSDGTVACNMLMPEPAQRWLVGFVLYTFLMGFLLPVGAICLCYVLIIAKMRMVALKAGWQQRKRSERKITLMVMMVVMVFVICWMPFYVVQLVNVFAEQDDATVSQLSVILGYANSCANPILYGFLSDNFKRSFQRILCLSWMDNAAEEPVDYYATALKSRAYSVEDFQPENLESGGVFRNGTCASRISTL
Outline: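 Rat forebrain membranes; radioligand displacement read by filter-based scintillation counting 1 h after dosing. Primary screen in duplicate at 25 uM. Actives (e.g., 30% inhibition) were rerun as concentration-response to 50 uM max and fitted against DMSO.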

[17] = molecular target: Voltage-dependent N-type calcium channel subunit alpha-1B (Rattus norvegicus) (UniProt Q02294); assay: NVS_IC_rCaChN: NovaScreen (NVS) Ion Channel Assay for rat Calcium Channel, Type N (CaChN) (AID 2283317)
[18] = molecular target: rat Glutamate, AMPA Site (AMPA), Gria1 (gene 50592) (UniProt P19490); assay: NVS_LGIC_rAMPA: NovaScreen (NVS) Ligand-Gated Ion Channel Assay for rat Glutamate, AMPA Site (AMPA) (AID 2283324)
Sequence of rat Glutamate, AMPA Site (AMPA), Gria1 (gene 50592) (P19490 whole entry, looked up): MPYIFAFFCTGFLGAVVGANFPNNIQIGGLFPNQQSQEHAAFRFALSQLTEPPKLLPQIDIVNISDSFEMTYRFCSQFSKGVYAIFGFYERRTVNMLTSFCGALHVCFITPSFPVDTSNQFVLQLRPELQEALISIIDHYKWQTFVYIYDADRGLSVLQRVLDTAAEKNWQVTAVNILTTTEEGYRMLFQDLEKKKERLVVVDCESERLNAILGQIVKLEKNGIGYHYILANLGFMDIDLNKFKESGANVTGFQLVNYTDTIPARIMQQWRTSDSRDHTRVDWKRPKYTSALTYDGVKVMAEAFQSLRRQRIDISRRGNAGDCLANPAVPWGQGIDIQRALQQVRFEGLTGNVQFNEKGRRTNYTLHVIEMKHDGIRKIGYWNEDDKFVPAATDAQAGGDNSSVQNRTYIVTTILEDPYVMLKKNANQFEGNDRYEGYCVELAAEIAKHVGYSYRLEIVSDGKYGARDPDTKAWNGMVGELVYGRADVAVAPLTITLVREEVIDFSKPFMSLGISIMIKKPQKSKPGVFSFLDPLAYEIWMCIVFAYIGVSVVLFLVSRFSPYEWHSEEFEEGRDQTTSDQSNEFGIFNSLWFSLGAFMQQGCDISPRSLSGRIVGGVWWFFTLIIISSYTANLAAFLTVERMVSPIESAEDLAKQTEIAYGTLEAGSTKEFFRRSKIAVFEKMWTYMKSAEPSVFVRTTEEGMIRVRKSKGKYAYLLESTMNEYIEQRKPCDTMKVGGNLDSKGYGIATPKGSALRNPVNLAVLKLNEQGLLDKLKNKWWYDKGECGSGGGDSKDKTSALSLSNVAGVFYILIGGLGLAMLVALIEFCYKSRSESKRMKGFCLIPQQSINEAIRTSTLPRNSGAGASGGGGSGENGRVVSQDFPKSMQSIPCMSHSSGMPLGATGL
Outline: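 Rat forebrain membranes; radioligand binding read 1 h after dosing by filtration and scintillation counting. Duplicate single-point screen at 25 uM, then concentration-response to 50 uM for threshold hits (e.g. 30% inhibition); loss of signal vs DMSO.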

[19] = molecular target: human Serotonin, 5-Hydroxytryptamine Receptor 3 (5HT3), HTR3A (gene 3359) (UniProt P46098); assay: NVS_LGIC_h5HT3: NovaScreen (NVS) Ligand-Gated Ion Channel Assay for human Serotonin, 5-Hydroxytryptamine Receptor 3 (5HT3) (AID 2283325)
Outline: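 Radioligand displacement binding to human 5-HT3 from HEK293 membranes, read by filter-based scintillation counting after 1 h. Screen at 25 uM in duplicate; chemicals passing threshold were retested in concentration-response up to 50 uM.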

Clc1ccc(C(c2ccc(Cl)cc2)C(Cl)Cl)cc1
outcome [1]: inactive

CCCCC(CC)COC(=O)c1ccc(C(=O)OCC(CC)CCCC)c(C(=O)OCC(CC)CCCC)c1 (configuration not stated)
outcome [2]: inactive

CCOC(=O)[C@]1(c2ccccc2)Oc2ccccc2[C@@H]1N
AC50 [3]: 25 µM (active)
AC50 [2]: 7.52 µM (active)
AC50 [4]: 6.77 µM (active)
AC50 [5]: 2.3 µM (active)
AC50 [6]: 1.08 µM (active)
AC50 [7]: 1.44 µM (active)

[Cl-].[Cl-].[Hg+2]
AC50 [2]: 13.6 µM (active)
AC50 [1]: 27.6 µM (active)
AC50 [4]: 16.8 µM (active)

O=[N+]([O-])C(Br)(CO)CO
AC50 [2]: 16 µM (active)

CC(C)(O)c1cnn2c(-c3ccc(F)c(-c4c(F)cccc4C#N)c3)cnc2n1
outcome [8]: inactive
AC50 [9]: 0.00229 µM (active)
outcome [6]: inactive

C[C@]12C=CC3=C4CCC(=O)C=C4CC[C@H]3[C@@H]1CC[C@@H]2O
AC50 [8]: 20.5 µM (active)
AC50 [9]: 40.7 µM (active)
outcome [10]: inactive
AC50 [11]: 0.345 nM (active) and 9.04 nM (active)

Cc1ccc(N)c(N)c1
outcome [8]: inactive

C1=Cc2cccc3cccc1c23
AC50 [12]: 1.11 µM (active)
outcome [13]: inactive

O=C(N[C@H](c1ccccc1)[C@@H]1CN2CCC1CC2)c1c(Cl)ccc(C(F)(F)F)c1Cl
AC50 [2]: 9.3 µM (active)
AC50 [5]: 0.113 µM (active)
AC50 [6]: 0.238 µM (active)
outcome [14]: inactive
outcome [15]: inactive
outcome [7]: inactive

Cc1ccc([N+](=O)[O-])cc1
AC50 [1]: 4.96 µM (active)

CCCCCCCCOC(=O)c1ccc(C(=O)OCCCCCCCC)c(C(=O)OCCCCCCCC)c1
AC50 [16]: 0.326 µM (active)

CCC[CH2][Sn]([Cl])([CH2]CCC)[CH2]CCC
outcome [16]: inactive
outcome [17]: inactive
AC50 [2]: 3.98 µM (active)
AC50 [4]: 11.6 µM (active)
AC50 [5]: 17.7 µM (active)
outcome [18]: inactive
AC50 [7]: 4.03 µM (active)

O=[N+]([O-])c1ccc(Oc2ccc(Cl)cc2Cl)cc1
outcome [1]: inactive

COP(=S)(OC)SCN1C(=O)c2ccccc2C1=O
AC50 [2]: 31.8 µM (active)
outcome [5]: inactive

CS(=O)(=O)NC(=O)c1cc(Oc2ccc(C(F)(F)F)cc2Cl)ccc1[N+](=O)[O-]
AC50 [16]: 1.38 µM (active)
outcome [17]: inactive

ClC1=C(Cl)C2(Cl)C3C(Cl)C=CC3C1(Cl)C2(Cl)Cl (configuration not stated)
outcome [17]: inactive

O=C(O)C1C2CCC(O2)C1C(=O)O (configuration not stated)
AC50 [16]: 3.96 µM (active)
AC50 [6]: 2.14 µM (active)

O=C(Oc1ccc(Br)cc1)N1CCN2CCC1CC2
outcome [1]: inactive
outcome [8]: inactive
AC50 [5]: 8.18 µM (active)
AC50 [19]: 12.5 µM (active)

CCOc1cccc(C2(N3CCN(c4ccccc4)CC3)CCC(C)CC2)c1 (configuration not stated)
outcome [17]: inactive
outcome [13]: inactive

CCCCCCCCn1sccc1=O
AC50 [4]: 18 µM (active)
AC50 [5]: 31.5 µM (active)
outcome [18]: inactive
AC50 [15]: 1.24 µM (active)

c1ccc(NNc2ccccc2)cc1
outcome [18]: inactive

Nc1ccc(N=Nc2ccccc2)cc1
outcome [6]: inactive
outcome [7]: inactive

CCC(C)c1ccc(O)cc1 (configuration not stated)
outcome [6]: inactive

OCCCBr
outcome [10]: inactive

Nc1ccc(Cl)cc1N
outcome [11]: inactive

CC(C)(C)C(O)(CCc1ccc(Cl)cc1)Cn1cncn1 (configuration not stated)
outcome [7]: inactive
